Screens from PubChem BioAssay.
HepG2 tox – qHTS for Inhibitors of TGF-b: Cytotox Counterscreen | HepG2 CAGA-GFP viability, ATP luminescence, 18 h | Potency, µM (doses to about 46.1 µM), for the others: top-dose activity change, negative = cytotoxicity, usual class: cytotoxic | hit rate 0.76% among 410,000
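HepG2 CAGA-GFP cells (1000/well, DMEM with 1% FBS) received compound, then TGF-beta at 500 pg/mL final, and were incubated 18 hours at 37 degrees C. Viability was read by CellTiter-Glo luminescence. Media-only wells were set as complete cell-killing and DMSO as no toxicity.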
HT1080 IDH1KD tx – qHTS for induction of synthetic lethality in tumor cells producing 2HG: qHTS for the HT-1080-IDH1KD cell line; hit rate 2% among 360,000; Potency, µM (doses to about 46.1 µM), for inactives: at the highest dose activity, negative = toxicity, usual class: cytotoxic; HT-1080 IDH1 knockdown viability, ATP luminescence, 48 h;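 note: 0% = DMSO wells and -100% = cell-free medium wells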
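IDH1KD HT-1080 cells, 750/well, RPMI + 5% FBS; compound pinned after 2 h settling; 48 h, 37 °C; CellTiter-Glo luminescence; % activity normalised to DMSO and no-cell wells; curves fitted, classed by r2 and efficacy.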
HT1080NT lethal – qHTS for induction of synthetic lethality in tumor cells producing 2HG: qHTS for the HT-1080-NT fibrosarcoma cell line. HT-1080-NT fibrosarcoma viability, CellTiter-Glo ATP luminescence, 48 h. Potency, µM (doses to about 46.1 µM), without a hit: top-dose activity, negative = less viability, actives largely listed as cytotoxic. hit rate 1.6% among 360,000. AID 686970, 2013;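 note: NT is the 2HG producing partner of a matched IDH1 knockdown line; 0% = DMSO-treated cells and -100% = media-only wells without cells; nearly all actives have a fitted effect of over 55% in size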
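HT-1080-NT fibrosarcoma cells (2HG-overproducing), 750 cells/well in RPMI with 5% FBS, dosed after 2 h and incubated 48 h at 37C. CellTiter-Glo luminescence normalized to DMSO and no-cell wells; concentration-response curves fitted and classed.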
KB-3-1 tox – qHTS assay for MDR1-selective chemotherapeutics: Primary screen using the parental adenocarcinoma cell KB-3-1; KB-3-1 viability, CellTiter-Glo ATP luminescence, 72 h; Potency, µM (doses to about 46.1 µM), actives largely listed as cytotoxic; hit rate 1.4% among 400,000; AID 1347075, 2019; note: % is set by controls: 0 for no effect and ±100 for the full control effect; nearly all actives have a fitted effect of over 60% in size
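Cells are dispensed, compounds pinned in, plates held at 37 °C for 72 h, then CellTiter-Glo is added and luminescence read after 10 minutes. Cell line: parental KB-3-1 in phenol-red-free DMEM, 10% FBS.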
KB-V1 MDR tox – qHTS assay for MDR1-selective chemotherapeutics: Primary screen using the drug-selected MDR subline cells KB-V1; Potency, µM (titrated, usually from 46.1 µM), actives largely listed as cytotoxic; hit rate 3.4% among 400,000; KB-V1 MDR cells viability, CellTiter-Glo, 72 h; note: % is set by controls: 0 for no effect and ±100 for the full control effect; nearly all actives have a fitted effect of over 60% in size
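Drug-selected KB-V1 cells, grown in DMEM lacking phenol red with 10% FBS, receive compound titrations; after three days at 37 degrees C, surviving cell ATP is quantified by CellTiter-Glo luminescence and responses normalized and curve-fitted.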
TGFb inhibitor – qHTS for Inhibitors of TGF-b. HepG2 CAGA-GFP TGF-b/SMAD3 reporter, GFP fluorescence, 18 h; TGF-beta stimulated, 500 pg/mL final. Potency, µM (series often up to 46.1 µM), for inactives: at the top dose activity, negative = inhibition, hits mostly inhibitors. hit rate 1.2% among 410,000; note: % is set by controls: 0 for no effect and ±100 for the full control effect; nearly all actives have a fitted effect of over 65% in size
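HEPG2 CAGA-GFP cells (1000/well, DMEM with 1% FBS) were pre-incubated 2 h at 37 degrees C, given compound by pin tool, then stimulated with TGF-beta at 500 pg/mL final for 18 h before per-cell GFP fluorescence imaging.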
Numbers without * were called inactive; i = inactive; ? = inconclusive; . = no result shown. Sampled rows, rich in hits. Any-hit rate of the full collection: about 6.6%. Calls come from the whole dose curve; as a rule, active = well fitted curve in the direction sought with a large enough effect; inconclusive = small, poorly fitted or top-dose-only effect, or another doubt; inactive = no such curve, though single readings can be large; an effect the other way counts as inactive or inconclusive. Potency is the fitted concentration of half-maximal effect.

SMILES	HepG2 tox	HT1080 IDH1KD tx	HT1080NT lethal	KB-3-1 tox	KB-V1 MDR tox	TGFb inhibitor
COC(=O)CCN1CCC2CC1c1cc(Cl)ccc12 (centres undefined)	-2%	7%	2%	i	i	14%
COc1ccc(C[C@H]2CN3C(=NC[C@@H]3Cc3ccc(O)cc3)N2CCNC(=O)c2ccc(C)c(Br)c2)cc1	16µM*	?	?	16µM*	i	?
O=C(c1cc(-c2ccccc2)nc2ccccc12)N1CCN(c2ccccn2)CC1	-16%	-12%	-1%	?	?	-16%
O=C(CCl)N=c1sccn1Cc1cccc2ccccc12	-111%	18µM*	?	?	?	?
COc1ccc(S(=O)(=O)N(CC(=O)Nc2ccccc2Br)Cc2ccccc2)cc1	2%	.	.	16µM*	?	1%
Cc1[nH]n(-c2ccccc2)c(=O)c1/C=N/Nc1nncc(-c2ccccc2)n1	-5%	0.79µM*	1.3µM*	7.3µM*	?	?
Cc1ccc(Cl)cc1NC(=O)NCc1cccnc1	-1%	4%	-1%	i	i	5%
Cc1cccc(C(=O)Oc2csc(=S)n2C(=O)c2cccc(C)c2)c1	6%	4.6µM*	7.3µM*	i	i	-17%
CCOc1ccc2[nH]c(=O)c(CN(Cc3ccccc3OC)C(=O)c3ccccc3)cc2c1	-13%	?	-7%	5.2µM*	4.6µM*	3%
CC(=O)Nc1cc2cc(NS(=O)(=O)c3ccc(Cl)cc3)ccc2oc1=O	0.2µM*	-8%	0%	i	i	4%
O=C(CCCOc1ccccc1)N1CCN(S(=O)(=O)c2ccccc2)CC1	3%	3%	11%	i	i	-2%
CC(C)c1ccc2oc(-c3cc(NC(=O)c4cccnc4)ccc3Cl)nc2c1	-105%	.	.	i	i	?
O=C(COc1ccc([N+](=O)[O-])cc1)N1CCN(c2nnc(-c3ccccc3)c3ccccc23)CC1	1%	19%	-4%	i	i	-8%
CCOC(=O)CSc1nc2c(sc(=S)n2-c2ccccc2OC)c(=O)n1Cc1ccco1	-29%	0%	-18%	i	9.2µM*	-9%
COc1ccc(-c2nnc(SCC(=O)Nc3ncc(C)s3)n2-c2ccccc2)cc1OC	-3%	?	?	21µM*	?	5%
CCCCSCCCNC(=O)C1CCN(Cc2nc(-c3ccc(CC)cc3)oc2C)CC1	-28%	.	.	i	i	?
CC(/C=N/NC(=O)c1nnn(-c2nonc2N)c1C(C)C)=C\c1ccccc1	-38%	0%	-27%	i	i	16µM*
CCN(CC)c1ccc(CN2CCCCCC2)cc1	0%	3%	-6%	?	18µM*	4%
COc1ccc([C@H]2CC(=O)C=C(c3c(OC)cccc3OC)C2)cc1	-20%	5.8µM*	4.6µM*	?	?	-6%
CN(N=O)c1ccc2c(c1)Cc1ccccc1-2	-62%	.	.	i	i	-22%
CCNC(=S)N/N=C/c1cc(C)n(-c2ccc(Cl)cc2)c1C	6%	-17%	-17%	?	12µM*	-8%
Cc1noc(C)c1COC(=O)c1ccc(F)c(S(=O)(=O)N2CCCCC2)c1	4%	?	-9%	i	?	-1%
COc1cccc(-c2cnc3c(NC=O)cc(-c4ccc(N(C)C)cc4)cn23)c1	-2%	18µM*	?	?	?	?
COCCNc1nc(NCc2cc(-c3ccc(OC)cc3)no2)c2sccc2n1	-41%	13µM*	?	?	18µM*	?
CCOC(=O)C1=CC[C@@H](c2ccc([N+](=O)[O-])cc2)N(S(=O)(=O)c2ccc(C)cc2)[C@H]1c1ccccc1	-6%	12%	13%	i	i	-9%
SMILES	HepG2 tox	HT1080 IDH1KD tx	HT1080NT lethal	KB-3-1 tox	KB-V1 MDR tox	TGFb inhibitor
O=C(Nc1cccc(Cl)c1)N1CCSc2cc(Cl)ccc21	-26%	0%	2%	i	18µM*	-25%
Cc1cccc(S(=O)(=O)NC(=O)C2(C)CCN2C(=O)c2sccc2C)c1 (centres undefined)	-11%	5%	1%	i	i	8%
COc1ccc(OC)c(C2=CC(=O)C[C@H](c3ccc(F)cc3)C2)c1	-14%	-24%	-24%	i	i	2%
CC1CCN(C(=O)CSc2c3c(nc4cc(Cl)ccc24)CCCC3)CC1	11µM*	.	.	i	i	?
COc1cc2c(cc1OC)CN(C(=O)/C=C/c1cccs1)CC2	-50%	4.1µM*	7.3µM*	3.7µM*	?	-11%
c1ccc2c(c1)CCCC2C1=NCCN1 (centres undefined)	-12%	8%	?	i	i	-2%
CC(=NNC(=S)N1CCN(C2CCCCCC2)CC1)c1ccccn1	-79%	?	21µM*	?	?	?
COc1ccc(F)cc1-c1cc(NC=O)c2ncc(-c3cccc(C(F)(F)F)c3)n2c1	13µM*	5.2µM*	?	23µM*	?	?
COC(=O)c1ccccc1OCC(=O)NC1CCCCC1	-32%	3%	11%	i	?	-26%
Cc1c(NC(=S)/C=C2\N(C)c3ccccc3C2(C)C)c(=O)n(-c2ccccc2)n1C	-12%	-19%	-13%	i	23µM*	6%
CN(NC(=O)c1ccc(Cl)cc1)c1nc(-c2ccccc2)nnc1C(F)(F)F	-67%	-15%	-14%	?	15µM*	?
Cc1cccc(OCC(O)Cn2c(=N)n(Cc3ccccc3)c3ccccc32)c1 (centres undefined)	-71%	-18%	-1%	i	?	?
CCCCCCCCCC[n+]1ccc(/C=C/c2ccc(N(C)C)cc2)c2ccccc21	-94%	.	.	?	?	?
Clc1ccc(-c2cn3cc(Br)ccc3n2)cc1Cl	-32%	-1%	-6%	i	i	10%
Cc1cccc(-c2cc(C(=O)NCc3ccccn3)c3ccccc3n2)c1	3%	7%	-4%	i	5.8µM*	-1%
